In PubChem BioAssay (EPA / NIEHS):
Active and inactive are the calls of the source. Rule for the calls: active = hit-call score of the fitted dose curve at least 0.9, where 1 is the maximum; inactive = score below 0.9.

Read-out: NAD(P)H dehydrogenase [quinone] 1 (NQO1), NQO1 (gene 1728)
Experiment: LTEA_HepaRG_NQO1: Life Technologies and Expression Analysis (LTEA) Assay for NAD(P)H dehydrogenase [quinone] 1 (NQO1) using HepaRG (AID 2283526)
Settings: mRNA level, 48 h; actives raise or lower the signal
Procedure: LTEA_HepaRG is a cell based, multiplexed-readout assay that uses HepaRG, a human liver cell line, with measurements taken at 48 hours after chemical dosing on a 96-well plate.LTEA_HepaRG_NQO1 is one of 102 assay component(s) measured in the LTEA HepaRG cell culture assay. It is a marker of Diseases associated with NQO1 include Tardive Dyskinesia and Childhood Leukemia.Data from the assay component LTEA_HepaRG_NQO1 was analyzed into 1 endpoint. This assay endpoint, LTEA_HepaRG_NQO1, was analyzed with bidirectional fitting relative to DMSO as the negative control and baseline of activity. Using a type of inducible reporter, measures of mRNA induction for gain or loss-of-signal activity can be used to understand regulation of transcription factor activity. To generalize the intended target to other relatable targets, this assay endpoint is annotated to the oxidoreductase intended target family, where the subfamily is quinone-acceptor.
A total of 1060 chemcials from the ToxCast library were tested in eight-point concentration-response experiments. Cell culture and cytotoxicity assays were conducted at Thermo Fisher Scientific's Custom Services facility (Madison, WI). A single lot of human HepaRG cells (Thermo Fisher Scientific, Frederick, MD) was used for the cell culture experiments. 96-well format collagen type I coated plates of human HepaRG cells were prepared using established methods. Briefly, cryopreserved HepaRG cells were thawed, plated at a density of approximately 100,000 cells/well in HepaRG Thaw, Plate, and General Purpose media (HPRG770, Thermo Fisher Scientific), and incubated for 48 hours. 0.5% DMSO was selected as vehicle control to balance the requisite need of DMSO in HepaRG cultures to maintain differentiation (for example, baseline metabolism, proportions of hepatocytes vs. cholangiocytes), while enabling further hepatic receptor pathway activation (for example, PXR and CAR) in response to chemical exposure. 48 hours after plating, the culture medium was replaced with HepaRG Serum-Free Incudtion Media. Cells were exposed to each test chemical in duplicate and maintained in CO2 incubators for another 48 hours. Chemical plates were thawed to room temperature and 200x concentrations of treatment groups were prepared. 8-point conentration-reponse curves were made with the highest exposure at 100 uM, followed by half-log dilutions, all in 0.5% DMSO. Each test plate contained variouse controls, induction positive controls (1mM phenobarbital), cytotoxicity positive controls ([…] aflatoxin B1), vehicle controls (0.5% DMSO), and total lysis controls (0.5% DMSO). Cell morphology images were taken using an Essen IncuCyte FLR automated microscope, with six 96-well plates imaged in about 24 minutes. Images were captured and exported and JPEG files. Spent culture media was transfered to black-well plates for the LDH assay, and remaining media was sorted at -80 C for later use. Cells were treated with RLT buffer and frozen until shipped for gene expression analysis. Total RNA was isolated from the cell suspension in 75 uL of Buffer RLT (Qiagen, Germantown, MD 20874) by Quintiles/Expression Analysis (Durham, NC) using a custom isolation procedure. Total RNA from each plate well was transferred to a preamplification plate. Fluidigm's 96.96 Dynamic ArrayTM (Fluidigm, Amsterdam, the Netherlands) technology was used for gene expression analyses by quantitative reverse transcription polymerase chain reaction (qRT-PCR, performed by Quintiles/Expression Analysis, Durham, NC)89. Standard TaqManTM Assays (Applied Biosystems/ThermoFisher Scientific, Foster City, CA) were used to assess the expression of 93 genes selected based on their selectivity and sensitivity to important hepatic receptors known to be modulated by environmental chemicals; importance in human hepatocyte functionality; and hepatotoxicity. […]

Row | Compound | outcome | AC50
1 | CN(C)N=O | inactive | 
2 | CC12CC1(C)C(=O)N(c1cc(Cl)cc(Cl)c1)C2=O (stereo not given) | inactive | 
3 | ClC1(Cl)C2(Cl)C3(Cl)C4(Cl)C(Cl)(Cl)C5(Cl)C3(Cl)C1(Cl)C5(Cl)C24Cl (stereo not given) | inactive | 
4 | O=c1[nH]c(=O)[nH]c(=O)[nH]1 | inactive | 
5 | CCC(C)(C)c1ccc(O)c(C(C)(C)CC)c1 | inactive | 
6 | CCCCCCCCc1ccc(O)cc1 | inactive | 
7 | CC(=O)[O][Hg][c]1ccccc1 |  | 12.3 µM (active)
8 | CCN1CCC2(CC1)COc1cc3c(cc12)N(C(=O)c1ccc(-c2ccc(-c4nnc(C)o4)cc2C)cc1)CC3 | inactive | 
9 | C[C@]12CCC(=O)C[C@@H]1CC[C@@H]1[C@@H]2CC[C@]2(C)[C@@H](O)CC[C@@H]12 | inactive | 
10 | CC(C)(C)c1cc(O)ccc1O | inactive | 
11 | Oc1cccc2cccnc12 | inactive | 
12 | O=C(O)C(F)(F)C(F)(F)C(F)(F)C(F)(F)C(F)(F)C(F)(F)C(F)(F)C(F)(F)C(F)(F)C(F)(F)F | inactive | 
13 | Cc1ccccc1N | inactive | 
14 | O=C(O)C(Cl)(Cl)Cl | inactive | 
15 | O=C(O)C(F)(F)C(F)(F)C(F)(F)C(F)(F)C(F)(F)C(F)(F)F | inactive | 
16 | C=C(C)C(=O)[O][Sn]([CH2]CCC)([CH2]CCC)[CH2]CCC |  | 9.2 µM (active)
17 | Cn1sc(Cl)cc1=O | inactive | 
18 | C[C@@H]1C[C@@H]([C@H](O)CC2CC(=O)NC(=O)C2)C(=O)[C@@H](C)C1 |  | 29.3 µM (active)
19 | CC(C)(OO)c1ccccc1 | inactive | 
20 | CC(C)(c1ccccc1)c1ccc(O)c(C(C)(C)c2ccccc2)c1 | inactive | 
21 | O=C(Nc1ccc2[nH]ccc2c1)c1cc2cc(F)ccc2n1Cc1cccc(F)c1 | inactive | 
22 | NC(=O)O | inactive | 
23 | CCOP(=S)(OCC)SCSP(=S)(OCC)OCC | inactive | 
24 | C=CC(=O)OCCCCCC(C)C | inactive | 
25 | CCOP(=S)(OCC)Oc1nc(Cl)c(Cl)cc1Cl | inactive | 
26 | COc1cc(-c2ccc(N)c(OC)c2)ccc1N | inactive | 
27 | CCC(=O)C(CC(C)N(C)C)(c1ccccc1)c1ccccc1 (stereo not given) | inactive | 
28 | CC(C)(C)CC(C)(C)c1ccc(O)cc1 | inactive | 
29 | O=[N+]([O-])c1ccc(O)c([N+](=O)[O-])c1 |  | 12.7 µM (active)
30 | O=C1C2(Cl)C3(Cl)C4(Cl)C(Cl)(Cl)C5(Cl)C3(Cl)C1(Cl)C5(Cl)C24Cl (stereo not given) | inactive | 
